Experimental data published in PubChem BioAssay AID493014 (National Center for Advancing Translational Sciences (NCATS), 2011).
Hit rate of the full screen: of about 340,000 compounds, about 170 (0.05%) were called active. Roughly 26% stayed inconclusive and do not appear here. Calls come from the whole dose curve; as a rule, active = well fitted inhibition curve with a large enough effect in the signal ratio, with a control signal flat (not every such curve was filed as active); inconclusive = small, poorly fitted or top-dose-only effect, or effect the other way, or a change in a side signal; inactive = flat fitted curve, though single readings scatter; the % refers to the signal ratio. The entries come from a sample that favours actives as a whole. Where a call stands in place of a potency, no number is given.

Assay: qHTS Assay to Find Inhibitors of Chronic Active B-Cell Receptor Signaling
Conditions: ABC-DLBCL IkBa-CBG/CBR reporter, luminescence ratio, 4 h; series mostly up to 46.1 µM
Description: NIH Molecular Libraries Probe Production Network [MLPCN] NIH Chemical Genomics Center [NCGC] MLPCN Grant: 1 R03 DA031086-01A1 PI Name: Dr. R. Eric Davis NCGC Assay Overview: Diffuse large B-cell lymphoma (DLBCL) is the most common category of non-Hodgkin lymphoma, with ~20,000 new cases per year in the United States. DLBCL should be regarded as a collection of different neoplasms. Microarray gene expression analysis has defined two principal types of DLBCL, named for their similarity to normal B cell stages or activation states: a germinal center B-cell (GCB) type, and an activated B-cell (ABC) type. In ABC-DLBCL, a constitutive high-level activity of the NF-kappaB family of transcription factors has been observed (1) and NF-kappaB target genes are more highly expressed in ABC primary tumors than in GCB tumors. Functional studies have shown a constitutive high-level activity of the IkappaB (inhibitor of kappa-B) kinase (IKK) complex. […] Further analysis of DLBCL primary tumors for NF-kappaB target gene expression imply that although CARD11 is required for constitutive IKK activity in all ABC-DLBCL lines, mutations in CARD11 may be the root cause of IKK activation only in lines or tumors with such mutations. In other words, CARD11 mutations may explain NF-kappaB activation in only 10% of ABC-DLBCL cases. […] This process has been termed 'chronic active BCR signaling' (CABS). The goal of this screen is to find small-molecule inhibitors of the CABS pathway found in ABC-DLBCL lines using a cell-based assay that measures IkappaBalpa stability, which has already been extensively validated in the OCI-Ly3 line (PubChem AID:445; REF: 4). […] The assay uses green (CBG68) and red (CBR) emitting beetle luciferases [Chroma-GloTM developed by Promega Corp.] where the green luciferase is fused to IkappaBalpha and the red luciferase is present in its native state. Both luciferase genes are stably present in the TMD8 human ABC DLBCL cell line, but their expression is under the control of tetracycline-inducible promoters. Following the addition of doxycycline to induce expression of the luciferases, the green luminescence in control cultures rises only slowly because the CBG fusion partner IkappaBalpha is targeted by IKK activity for rapid degradation. In contrast, green luminescence rises rapidly in the presence of proteasome inhibitors or IKK inhibitors. The rise in red luminescence of CBR is not affected by proteasome or IKK inhibitors, and serves as normalization for cell number and nonspecific effects. Compounds were screened as a concentration-titration series that ranged from 46 uM to 3 nM.
NCGC Assay Protocol Summary: Cells were seeded in 1536-well plates at 5000 cells/4uL in IMDM medium containing 0.5% FBS, w/o phenol red, 1% penicillin/streptomycin. Then, 23 nL of compounds or DMSO were delivered to each well using a pin tool. One uL 20ng/ml doxycycline was then dispensed into white solid 1536-well plates and the plates were incubated at 37C/5% C02 in a cell incubator for 4 hrs. Then 4 uL luminescent substrate mix (in-house prepared: 150 mM Tris-Cl, pH 7.6, 3 mM MgCl2, 1% Triton X-100, 5 mM DTT, 0.2 mM CoA, 0.15 mM ATP, 5 mM D-luciferin, final concentrations) was added to each well. The plate was incubated at r.t. for 10-15 min. The plates were measured on a ViewLux plate reader for green luminescence (540/20 nm filter) and red luminescence (618/8 nm filter). The green and red luminescent signals were corrected for red and green luminescence filter overlap using previously determined filter calibration constants (determined using the procedure outlined in the Promega Technical Manual; REF 4). The %Activity was determined from the ratio of corrected green/red luminescent values. MG132 were used as control. […] Red luminescent %Activity was normalized to the difference between red luminesence in basal cells (0%Activity) and zero luminescence (-100% Activity). […]

SMILES	Potency
CCCCC/C=C/C1=CC(=O)C[C@H](c2ccc(Cl)cc2)C1	inactive
CC(C)(C)OC(=O)C[C@@H]1C/C=C\C[C@H](CC(=O)N[C@@H](CO)Cc2ccccc2)C(=O)N[C@H](Cc2ccccc2)COC1=O	inactive
O=C(COC(=O)COc1cccc(F)c1)NCC1CCCCC1	inactive
CN[C@H](C(=O)NC[C@H]1O[C@@H](n2cnc3c(N)ncnc32)[C@H](O)[C@@H]1O)[C@@H](C)OCc1ccccc1	inactive
O=S(=O)(NCCCCCCNS(=O)(=O)c1c(F)cccc1F)c1ccc2c(c1)OCCO2	inactive
COc1ccccc1S(=O)(=O)NCc1ccc(C(=O)N(C)Cc2ccc(F)cc2)cc1	inactive
O=C1Nc2ccccc2/C1=C/c1ccnc2ccccc12	inactive
COc1ccc(NS(=O)(=O)c2ccc3oc(SCC(N)=O)nc3c2)cc1	inactive
COc1ccc(Cl)cc1NC(=O)CN(C)C(=O)c1cc2ccccc2cc1OC	inactive
COc1cc(C(=O)NCc2ccncc2)cc(Br)c1OCc1ccccc1	inactive
Cc1ccc(CNC(=O)Cn2cnc3c(NCc4ccccc4)ncnc32)o1	inactive
Cc1nn(Cc2ccccc2)c(C)c1C(=O)N1CCN(CC(=O)Nc2ccccc2Cl)CC1	inactive
Cc1cc(Cl)c2oc(C(=O)N(C)C(C)c3ccccn3)c(C)c2c1 (centres undefined)	inactive
CCOC(=O)N1CCN(S(=O)(=O)c2ccc(OC)cc2)CC1	inactive
Nc1ccc(Nc2cc(O)c3ncccc3c2)cc1	inactive
CC(C)CC1NC(=O)c2cc(Cl)ccc2-n2c1nc1ccccc1c2=O (centres undefined)	inactive
COC(=O)c1cc(C(=O)NC(C)C2CC3CCC2C3)cc([N+](=O)[O-])c1 (centres undefined)	inactive
C/C(=N\NC(=S)NC(C)C)c1ccc(C(C)(C)C)cc1	inactive
CN(c1ccccc1)S(=O)(=O)c1cc(C(=O)N2CCN(c3ncccn3)CC2)ccc1Cl	inactive
CN(CCc1ccccc1)C(=O)c1cccc(NC(=O)Cc2ccc([N+](=O)[O-])cc2)c1	inactive
CC1Sc2ccc(C(=O)NCc3ccccc3Cl)cc2NC1=O (centres undefined)	inactive
COc1cc2c(cc1OC)C(c1ccc(C)o1)CC(=O)N2 (centres undefined)	inactive
CNS(=O)(=O)c1cccc(C(=O)OCCCC(=O)c2ccccc2)c1	inactive
CCCCCCSc1ccc([C@@H]2[C@@H]3C(=O)N(CC)C(=O)[C@@H]3[C@]3(C(=O)OC)CCCCN23)cc1OC	inactive
COc1ccc(/C=N/Nc2cc(N3CCOCC3)nc(C)n2)c(OC)c1	inactive
C/C=C/c1ccc(OCC(=O)NNC(=O)CN(C)S(=O)(=O)c2ccc(C)cc2)c(OC)c1	inactive
COc1cc(OC)cc(-c2c(-c3ccc(F)cc3)c3cc(-c4ccc5cc[nH]c5c4)ccc3n2C)c1	inactive

SMILES	Potency
Cc1ccc(NC(=O)CN(C)C(=O)c2cccc(S(=O)(=O)N3CCCC3)c2)cc1	inactive
COc1cccc(C2=CC(=O)C[C@H](c3ccc(OC)c(OC)c3)C2)c1	inactive
CCN(c1ccccc1)S(=O)(=O)c1ccc(C(=O)Nc2ccccc2OC)cc1	inactive
CN1C(=O)[C@H]2[C@@H](/C=C/c3ccccc3)N3C(=O)CN(Cc4ccc(-c5ccccc5)cc4)C(=O)[C@@]3(C)[C@H]2C1=O	inactive
CCN1C(=O)[C@@H]2[C@@H](c3ccc(-c4ccccc4)cc3)N3CCCC[C@@]3(C(=O)OC)[C@@H]2C1=O	inactive
COc1ccc(-c2csc3ncnc(N4CCN(S(=O)(=O)c5cccc(F)c5)CC4)c23)cc1	inactive
COc1cccc(NC(=O)COC(=O)c2ccc3ccccc3n2)c1	inactive
CC1CCC(CN2CCN=C2N(C)C)CC1 (centres undefined)	inactive
COc1ccccc1-c1oc2ccccc2c1C#CCCCCO	inactive
O=C(Nc1cc(S(=O)(=O)Nc2ccc(Cl)cc2)ccc1O)c1ccc(F)cc1F	inactive
COC(=O)[C@]1(CC(C)C)N[C@H](c2ccc(SC3CCCCC3)cc2)[C@@H]2C(=O)N(C)C(=O)[C@@H]21	inactive
O=C(O)CCCn1c(=O)c2cccn2c2ccc(F)cc21	inactive
CCc1ccc(C(=O)NNC(=O)C2CCN(c3ncnc4sc(C)c(C)c34)CC2)cc1	inactive
COc1ccc2sc(-c3ccccc3OC)c(-c3ccc(OCCN4CCCC4)cc3)c2c1	inactive
COc1ccc(CNC(=O)C[C@H]2C[C@H](C(=O)N3CCOCC3)[C@@]3(CCC4CCCC4)c4[nH]c5ccc(Cl)cc5c4CCN3C2=O)cc1OC	inactive
COc1ccc(N2CCN(C(=O)COC(=O)c3cccc(S(=O)(=O)Nc4ccccc4OC)c3)CC2)cc1	inactive
COc1ccc(NC(=O)CN2C(=O)COc3ccc(S(=O)(=O)N4CCOCC4)cc32)c(OC)c1	inactive
O=C(O[C@@H]1[C@H](Cc2ccccc2)NS(=O)(=O)[C@H]2C[C@@H]3C=C[C@]12O3)c1ccccc1Br	inactive
Cc1ccc(NC(=O)c2ccc(Cl)nc2)cc1S(=O)(=O)N1CCOCC1	inactive
COC(=O)[C@]1(Cc2ccccc2)N[C@H](CN(C)S(=O)(=O)c2ccc(OC(F)(F)F)cc2)[C@@H]2C(=O)N(C)C(=O)[C@@H]21	inactive
Cc1ccc2nc(NC(=O)CSc3nc(=O)n(CCCN(C)C)c4c3CCC4)sc2c1	inactive
Cc1cccc(N(Cc2ccccc2)C(=O)c2cc(S(=O)(=O)N3CCOCC3)ccc2F)c1	inactive
Brc1ccc(CN2CC[C@H]3C=CCc4cccc(c43)C2)cc1	inactive
C#CCOCCOCCOCCNc1nc(N2CCN(C(=O)[C@H](CO)n3cc([C@@H](N)C(C)C)nn3)CC2)nc(N2CCN(C(=O)[C@H](CCC(=O)O)n3cc([C@@H](N)[C@H](C)CC)nn3)CC2)n1	inactive
O=C(COC(=O)c1c(Cl)cccc1Cl)Nc1cccc(S(=O)(=O)NC2=NCCCCC2)c1	inactive
COc1ccc(NC(=O)CCC(=O)N2CCN(S(=O)(=O)c3ccc(C)cc3)CC2)c(OC)c1	inactive
CCOCc1c(C(=O)N2CCN(Cc3ccc(Br)s3)CC2)oc2ccccc12	inactive
